Assay outcomes: PubChem BioAssay, several laboratories
GIRK2 act = activators of NPY4-receptor-primed GIRK2 channels, summary, cell-based, HEK293, thallium flux | HEK293 GIRK2/NPY4 cells, thallium flux fluorescence | activation (% efficacy), % for hits at 37.5 µM | 34,000 tested, under 10 active | AID 1259324, 2017;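 active = primary screen hit, no activity in plain HEK293 cells, and in GIRK2-only cells above 5% efficacy rising with concentration; inactive = the rest, including fluorescent compounds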;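 note: efficacy is normalized control-subtracted fluorescence 15 s after thallium addition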
AMPAR-TARP mod = modulators of GluA2-stargazin AMPA receptor complexes, primary screen, cell-based, membrane potential dye; Voltage-dependent calcium channel gamma-2 subunit (Mus musculus) + Glutamate receptor 2 …; HEK293 GluA2+stargazin, membrane potential dye (FDSS), glutamate EC50; hits were called plate by plate, in both directions; calls only at 30 µM; 3.5% of 40,000 active;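 active = any of four per-well response measures lying three or more SD from its plate-wide compound average, in either direction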
Numbers without * were called inactive; i = inactive; · = no result shown; + = active, no number. Many of the other results were omitted from the sample, so hits are more common in it than they were.

SMILES	GIRK2 act	AMPAR-TARP mod
C#CCSc1ccnc2c1c(=O)n(C)c(=O)n2C	·	i
CC1CCCCN1c1ccc(N2CCN(C(=O)c3ccc(Br)o3)CC2)nn1 (stereo not drawn)	i	i
CCc1nnc(NC(=O)c2nnn(-c3ccccc3Cl)c2C)s1	i	i
CCCCN(C)C(=O)Cn1c(C2CC(=O)N(Cc3ccc(F)cc3)C2)nc2ccccc21 (stereo not drawn)	i	+
COc1cccc(C(=O)CSc2cc(N3CCOCC3)ncn2)c1	i	i
COc1ccc(C2(CNS(=O)(=O)c3cccnc3)CCCC2)cc1	i	i
COc1ccc(S(=O)(=O)Nc2nc(C(=O)Nc3ccc(C(C)C)cc3)cs2)cc1	i	+
CNC(=O)Cc1ccc(NC(=O)c2ccc(S(=O)(=O)N(C)C)cc2)cc1	i	i
CC(C)c1nnc(C2CCN(C(=O)Nc3cccs3)CC2)o1	i	i
COc1ccc(/C=C2\Oc3cc(O)ccc3C2=O)cc1OC	·	+
Cc1cc(C)c(NC(=O)C2(c3cccs3)CCOCC2)c(C)c1	i	i
Cc1cc(C)c2sc(NC(=O)c3ccnn3C)nc2c1	i	·
COc1cccc(C(CNC(=O)C2CCCCC2)N2CCOCC2)c1 (stereo not drawn)	·	+
O=C(C1CCC1)N(CC1CCCO1)c1nc2ccc(F)cc2s1 (stereo not drawn)	·	i
CCCc1ccc(S(=O)(=O)NCC2CCN(Cc3ccco3)CC2)cc1	i	+
NC(=O)CSc1nc(-c2ccccc2)c(NC(=O)c2ccccc2)s1	i	i
O=C(c1ccccc1)c1ccc(OCC(O)CN2CCN(c3ccccc3F)CC2)cc1 (stereo not drawn)	i	i
Cc1nc(C)c(C(=O)N2CCN(c3ccc4nnc(-c5ccco5)n4n3)CC2)s1	i	i
O=C(NCC1CCN(C(=O)c2ccccc2F)CC1)C(=O)Nc1cc2c3c(c1)CC(=O)N3CCC2	i	i
CC1Cc2c(NC(=O)/C=C\c3ccc4c(c3)OCO4)nn(C)c2NC1=O (stereo not drawn)	i	i
COc1cc2cc(CNc3ccccc3)c(=O)n(CC(=O)Nc3cccc(Cl)c3C)c2cc1OC	·	+
Cn1cccc(C(=O)NCC(O)(c2ccccc2)C2CC2)c1=O (stereo not drawn)	·	i
CCOCCCNS(=O)(=O)c1cc(Cl)c(C)cc1OC	·	+
CCc1ccc(C(=O)NCCNc2ccc(C)nn2)cc1	i	i
COc1c(C)cc(S(=O)(=O)NCC(c2cccn2C)N2CCN(C)CC2)cc1C (stereo not drawn)	i	i
SMILES	GIRK2 act	AMPAR-TARP mod
CCC(=O)Nc1ccc2c(c1)CC(=O)N2C	·	i
CCCCCCCCCn1c(N2CCNCC2)nc2c1c(=O)[nH]c(=O)n2C	9.0%*	+
COc1ccc(-c2ccc(OCCNS(=O)(=O)c3cc(C)c(OC)cc3C)nn2)cc1	i	i
CCn1c(SCc2nc(-c3ccc(C(F)(F)F)cc3)no2)nc2ccccc2c1=O	·	i
COc1cc(-c2c(NC(=O)c3ccco3)sc3ccccc3c2=O)cc(OC)c1OC	i	+
CNS(=O)(=O)c1ccc(C(=O)Nc2cccc(C(F)(F)F)c2)o1	i	+
Cc1nc(-c2ccccc2)sc1C(=O)OCC(=O)c1ccc(F)cc1	i	i
CCCCN1C(=O)CCc2cc(NC(=O)c3cccc(OC)c3)ccc21	i	i
COc1ccc(-n2c(C)nc3ccc(NC(=O)c4ccc(F)c(F)c4)cc3c2=O)cc1	·	+
CN(C)C(CNC(=O)C(=O)Nc1ccccc1[N+](=O)[O-])c1cccc2ccccc12 (stereo not drawn)	i	·
COc1ccc(NC(=O)Cn2c(=O)n(C(C)C)c(=O)c3nscc32)cc1Cl	i	i
Nc1nc2ccc(OC(F)(F)F)cc2s1	i	+
COc1ccc(OC)c2sc(NC(=O)c3ccnn3C)nc12	·	+
COc1ccc(NC(=O)NCC(c2ccccc2Cl)N(C)C)cc1OC (stereo not drawn)	i	+
CCn1nnc2c(N3CCN(CC(N)=O)CC3)ncnc21	i	i
Cc1cc(-c2nnc(NC(=O)C3CC3)o2)nn1C	i	i
COc1ccccc1CNC(=O)C(=O)NCCC1CCCCN1S(=O)(=O)c1ccc(F)cc1 (stereo not drawn)	·	i
CC(Oc1cccc(F)c1)C(=O)NCCn1nc(-c2cccs2)ccc1=O (stereo not drawn)	i	i
COc1ccc(/C=C2\Oc3cc(O)ccc3C2=O)c(OC)c1	·	i
O=C1CN(S(=O)(=O)c2cccc([N+](=O)[O-])c2)CC(Cn2c3ccccc3c3ccccc32)O1 (stereo not drawn)	i	i
CCOc1ccc(-n2nnnc2SC(C)C(=O)Nc2cccc(OC)c2)cc1 (stereo not drawn)	·	+
C=CCN1C(=O)SC(CC(=O)Nc2ccc(Br)cc2)C1=O (stereo not drawn)	i	+
COC(=O)c1ccsc1NC(=O)CC1Nc2cc(C)c(C)cc2NC1=O (stereo not drawn)	i	+
COc1cccc2sc(=NC(=O)c3cc(C)no3)n(C)c12	i	+
Cc1cc(-c2nnc(NC(=O)c3ccc(S(C)(=O)=O)cc3)o2)nn1C	i	i
SMILES	GIRK2 act	AMPAR-TARP mod
CCCCC1CCC(C(=O)N2CCN(c3nccn3CC)CC2)CC1 (stereo not drawn)	i	i
CCn1ccnc1N1CCN(CC(=O)NC2CCCCC2)CC1	i	i
O=C(NCCc1ccccc1)NCC1CCN(S(=O)(=O)C2CC2)CC1	i	i
O=C(C1CCCCC1)N1CCN(c2ccc(-c3ccncc3)nn2)CC1	i	i
COc1cccc(C(CNC(=O)c2ccccc2Br)N2CCOCC2)c1 (stereo not drawn)	i	i
O=C(CSc1nnc(-c2cccnc2)o1)N1CCOCC1	·	i
Cc1ccc(S(=O)(=O)Nc2ccc3c(c2)N(S(=O)(=O)c2ccc(C)cc2)CCC3)cc1	i	i
Cc1nc(C(=O)NCCn2ncc3c(N4CCOCC4)ncnc32)cs1	·	i
COc1ccccc1C(=O)Cn1cc(-c2nc(-c3cnccn3)no2)ccc1=O	i	i
CCN(CC)C(=O)Cn1cc(C(=O)C(=O)N2CCN(Cc3ccccc3)CC2)c2ccccc21	·	i
Cc1nnsc1C(=O)Nc1nn(C)c2c1CC(C)C(=O)N2 (stereo not drawn)	i	i
CN(C(=O)Cn1c(=O)c2c(N3CCN(C(=O)C4CC4)CC3)ccnc2n(C)c1=O)c1ccccc1	·	i
COC(=O)Cc1ccc(NC(=S)N2CCN(Cc3ccccc3)CC2)cc1	·	i
CC1=C(C(=O)Nc2cccc(C(F)(F)F)c2)C(c2ccc(F)cc2)C2=C(CCCC2=O)N1 (stereo not drawn)	·	i
COc1ccc(Cl)cc1C(=O)Nc1sc(SCC(N)=O)nc1-c1ccccc1	i	i
CCc1nc(N2CCN(C)CC2)c2oc3ccccc3c2n1	i	+
Cc1nnc2ccc(N3CCN(S(=O)(=O)c4ccc(Cl)c(Cl)c4)CC3)nn12	i	i
